The nature of assay [1]: AP1 Signaling Pathway (AID 357; active means well fitted curve in either direction with a large enough effect, not every such curve was filed as active;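 further: ME-180 reporter cells stimulated with EGF at its EC50 level; on the % scale 0 is the no-effect control and ±100 the full control effect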). As to conditions: ME-180 AP-1-bla reporter, EGF-induced, beta-lactamase ratio, 5 h; at 7.69 µM (top of the series) unless noted. Put shortly: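 First, ME-180 AP-1-bla cells were cultured overnight at 37 °C in low-serum Opti-MEM. Next, titrated compounds with EC50 EGF were incubated 5 hours. Finally, CCF4 was added for 2.5 hours and the 460/530 nm ratio recorded.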

The target in assay [2] is Cytochrome P450 1A2 (Homo sapiens) (UniProt P05177). Kind of assay: p450-cyp1a2 (AID 410; calls by dose curve; further: potency means the concentration at half of the fitted maximal effect). Put shortly: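 Inhibition was calculated relative to 57 uM furafylline (full inhibition). The reaction used human CYP1A2 at 20nM with Luciferin-ME at its Km, 100uM, driven by an NADPH-regenerating system for 60 min at room temperature.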
Assay [3] in a line: NFAT Signaling Pathway (AID 444; active means well fitted curve in either direction with a large enough effect, not every such curve was filed as active;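 further: carbachol stimulus at about its EC50 of 1 µM final; on the % scale 0 is the no-effect control and ±100 the full control effect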). As to conditions: Jurkat NFAT-bla M1, carbachol, beta-lactamase ratio, 5 h; at 7.69 µM (top of the series) unless noted. Put shortly:
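Jurkat cells with NFAT-driven β-lactamase reporter and co-expressed M1 receptor, stimulated with carbachol (final 1 uM, ~EC50), compound titration, 5 h at 37 °C. CCF4 loaded 1 h at RT; 460/530 nm ratio gave %activity and AC50.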

Assay [4] in a line: Stat Signaling Pathway (AID 446; active means well fitted curve in either direction with a large enough effect, not every such curve was filed as active;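 further: ME-180 cervical cancer cells given 40 pM IL-6 alongside compound; SIE-controlled beta-lactamase reporter measured as 460/530 nm FRET emission ratio; on the % scale 0 is the no-effect control and ±100 the full control effect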). Particulars: ME-180 SIE beta-lactamase reporter, IL-6 stimulated, 5 h; at 7.69 µM (top of the series) unless noted. A digest of the protocol:
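Reporter line: ME-180 cervical carcinoma, SIE-beta-lactamase. Treatment: compound with 40 pM IL-6, 5 hrs, 37 C, in low-serum OPTI-MEM with 10 mM HEPES pH 7.3. Detection: 460/530 nm fluorescence.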

Assay [5] addresses Glucocorticoid receptor (Homo sapiens) (UniProt P04150). The experiment in a line: GR-GFP Redistribution (AID 450;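 active means compounds whose dose series gives a full or clear partial fitted curve of increased nuclear translocation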; further: potency means the concentration at half of the fitted maximal effect). Particulars: U2OS GR-GFP nuclear translocation, laser cytometry, 2 h.
Assay [6] shares this target. The experiment in a line: GR-EFC Redistribution (AID 451; calls by dose curve; further: potency means the concentration at half of the fitted maximal effect). Particulars: CHO-K1 GR-EFC translocation, beta-gal luminescence, 2 h. A digest of the protocol: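 CHO-K1 cells expressing nuclear EA and GR-ED fragments of b-gal; compounds titrated up to 46 uM final, 2 h at 37 C. GR nuclear translocation read as complemented b-gal luminescence after 1 h RT detection.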
The target in assay [7] is Mitogen-activated protein kinase 10 (Mus musculus) (UniProt Q61831). The experiment in a line: JNK3 AlphaScreen Assay (AID 530; active means well fitted curve in either direction with a large enough effect, not every such curve was filed as active;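 further: kinase came from lysate of stimulated human HepG2 cells; signal reports phosphorylation of biotinylated GST-cJun 1-79 at Ser73 with 10 µM ATP; on the % scale 0 is the no-effect control and ±100 the full control effect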). A digest of the protocol: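 qHTS format: compounds tested as titrations against IL-1beta/TNF-alpha-activated HepG2 lysate JNK3 with biotin-GST-cJun substrate and 10 uM ATP at room temperature. Loss of anti-phospho-cJun AlphaScreen signal indicates inhibition.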

Assay [8] deals with 3',5'-cyclic-AMP phosphodiesterase 4B (Homo sapiens) (UniProt Q07343). The experiment in a line: qHTS Assay for Inhibitors of PDE-IV (AID 607; active means well fitted activation curve with a large enough effect in the main read-out, with a control signal flat, not every such curve was filed as active; further: % of control where 0% means no effect). Put shortly: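 Cell-based read-out of cAMP via a modified cyclic nucleotide-gated channel and membrane potential dye (535/590 nm) in HEK293 cells expressing PDE4 endogenously. Compounds tested up to 22.9 uM final; 100 uM RO 20-1724 reference.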
In general terms: Quantitative high-throughput screening tests each substance at several concentrations.

Assay [9] concerns the target Guanine nucleotide-binding protein G(i) subunit alpha-1 (Homo sapiens) (UniProt P63096). Kind of assay: qHTS Assay for Inhibitors of RGS12 GoLoco Motif Activity (Green Fluorophore) (AID 879).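 Further: 0% = labeled peptide with Gαi1 and full inhibition = labeled peptide alone without protein; negative values mean loss of peptide binding seen as reduced polarization.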 Put shortly:
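Fluorescence polarization assay: 50 nM Gαi1 with 10 nM FITC-labeled RGS12 GoLoco peptide in 10 mM Tris pH 7.5, 150 mM NaCl, 0.1 mM GDP, 0.05% NP40, 10 min at room temperature with compound.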

Assay [10] addresses Pyruvate kinase (Leishmania mexicana) (UniProt Q27686). Kind of assay: qHTS Validation Assay for Inhibitors of Leishmania Mexicana Pyruvate Kinase (AID 945).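 Further: 0% = DMSO only neutral control wells.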 A digest of the protocol: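 Mutant LmPYK (E451W), 0.2 nM, plus 0.5 mM PEP and 0.1 mM ADP in 50 mM imidazole pH 7.2 containing 0.01% Tween 20 and 0.05% BSA. Incubated 1 h at room temperature; luminescence via PKLight, normalized to DMSO.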

Assay [11] concerns the target Pyruvate kinase PKM (Homo sapiens) (UniProt P14618). The experiment in a line: qHTS Assay for Activators of Human Muscle Pyruvate Kinase (AID 954; active means well fitted curve in the direction sought with a large enough effect, not every such curve was filed as active;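 further: 0% = uninhibited enzyme and -100% = no enzyme or full thiadiazolimine inhibition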). Put shortly: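 Human PKM2 activity is measured as ATP generation, detected by luciferase-coupled luminescence. The enzyme (0.1 nM) acts on 0.5 mM PEP and 0.1 mM ADP for 1 h at ambient temperature; data are normalized to uninhibited and full-inhibition wells.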

The target in assay [12] is Alpha-galactosidase A (Homo sapiens) (UniProt P06280). The experiment in a line: Counterscreen for Glucocerebrosidase Inhibitors: qHTS Assay for Human alpha-Galactosidase at pH 4.5 (AID 992). Further: 0% is about no effect. A digest of the protocol: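 Quantitative HTS: compounds tested from 0.7 nM up to 77 uM against 2 nM enzyme with 80 uM 4-MU alpha-D-galactopyranoside. The 20 min room-temperature reaction is stopped with 1M NaOH/1M glycine, pH 10.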

Assay [13] has as its target alpha-glucosidase (Oryza sativa, rice) (UniProt Q653V4). The experiment in a line: Counterscreen for Glucocerebrosidase Inhibitors: qHTS Assay for Rice alpha-Glucosidase at pH 5.0 (AID 997).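 Further: 0% = full activity with enzyme and -100% = basal without enzyme.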 Put shortly:
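Rice alpha-glucosidase (4 nM final) with 400 uM 4-methylumbelliferyl-alpha-D-glucopyranoside in citrate buffer pH 5.0, 20 min at room temperature, stopped at pH 10; fluorescence 365/440 nm, compounds 0.7 nM–77 uM, AC50 from Hill fits.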

Assay [14] is described as follows: qHTS Assay for Identification of Small Molecule Antagonists for NFkB Signaling Pathway (AID 895; active means well fitted inhibition curve with a large enough effect in the signal ratio, with a control signal flat, not every such curve was filed as active; the % refers to the signal ratio; further: on the % scale 0 is the no-effect control and ±100 the full control effect). Put shortly:
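ME-180 NFkB-bla cells (beta-lactamase under NFkB response element), plated overnight, treated with compound then 10 pM TNF alpha (about EC50) for 5 hrs at 37 C. LiveBLAzer FRET read at 460/530 nm emission, 405 nm excitation.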

Assay [15] in a line: qHTS Assay for Identification of Small Molecule Agonists for Thrombopoietin (TPO) Signaling Pathway (AID 917). Further: on the % scale 0 is the no-effect control and ±100 the full control effect. A digest of the protocol: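 We measured Glycoprotein IIb promoter–luciferase output in IL-3-starved Ba/F3 murine cells expressing the human TPO receptor after 24 hrs at 37 C with compounds and 26 pM TPO.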
The target of assay [16] is Muscarinic acetylcholine receptor M1 (Rattus norvegicus) (UniProt P08482). Kind of assay: qHTS Assay for Antagonists of Acetylcholine Muscarinic M1 Receptor: Measurement of IP-One Response (AID 944). Further: nearly all actives have a fitted effect of over 75% in size. A digest of the protocol: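 Steps: plate transfected CHO-M1 cells overnight; add test compound, 10 min; add carbachol (200 nM, EC80) in stimulation buffer with LiCl; incubate 30 min; add labelled IP1 tracer and anti-IP1 antibody in lysis buffer; read HTRF after 10 min.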

For assay [17], the target named is Cytochrome P450 3A4 (Homo sapiens) (UniProt P08684). The experiment in a line: qHTS Assay for Activators of Cytochrome P450 3A4 (AID 885). Further: nearly all actives have a fitted effect of over 65% in size. A digest of the protocol:
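Signal was normalized against complete inhibition by 57 uM ketoconazole. The reaction used 20nM CYP3A4 with 25uM Luciferin-PPXE, 10-min compound preincubation and a 60-min NADPH-supported step at RT.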

Assay [18] has as its target Cytochrome P450 2D6 (Homo sapiens) (UniProt P10635). The experiment in a line: qHTS Assay for Inhibitors and Substrates of Cytochrome P450 2D6 (AID 891). Further: potency means the concentration at half of the fitted maximal effect; nearly all actives have a fitted effect of over 60% in size. Put shortly:
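Human CYP2D6 (5 nM) with 30 uM Luciferin-ME EGE (at Km) in 100 mM KPO4, compound preincubated 10 min, then NADPH regeneration system for 60 min at room temperature. Luciferin read by luminescence; normalized to 1.43 uM quinidine.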

Assay [19] addresses Cytochrome P450 2C19 (Homo sapiens) (UniProt P33261). Kind of assay: qHTS Assay for Inhibitors and Substrates of Cytochrome P450 2C19 (AID 899). Further: potency means the concentration at half of the fitted maximal effect; nearly all actives have a fitted effect of over 60% in size. Put shortly:
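Signal comes from luciferase acting on luciferin released by CYP2C19-mediated hydroxylation of Luciferin-H EGE, 10uM (KM). Assay mix: 5nM enzyme, 50mM KPO4; 60 min at 37C with NADPH regeneration. Data normalized against 57uM ketoconazole.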

The source of these data is PubChem BioAssay (NCATS).

Unmarked numbers belong to inactive results. Inconclusive results are not listed. Active and inactive are the calls of the source. Unless noted, the call rests on the fitted dose curve; in most records, active means well fitted curve in the direction sought with a large enough effect; inconclusive means small, poorly fitted or top-dose-only effect, or another doubt; inactive means no such curve, though single readings can be large; an effect the other way counts as inactive or inconclusive. A value given as a limit tells only on which side of the number the result lay.

Muscarinic acetylcholine receptor M1 (Rattus norvegicus), sequence (P08482 whole entry, looked up): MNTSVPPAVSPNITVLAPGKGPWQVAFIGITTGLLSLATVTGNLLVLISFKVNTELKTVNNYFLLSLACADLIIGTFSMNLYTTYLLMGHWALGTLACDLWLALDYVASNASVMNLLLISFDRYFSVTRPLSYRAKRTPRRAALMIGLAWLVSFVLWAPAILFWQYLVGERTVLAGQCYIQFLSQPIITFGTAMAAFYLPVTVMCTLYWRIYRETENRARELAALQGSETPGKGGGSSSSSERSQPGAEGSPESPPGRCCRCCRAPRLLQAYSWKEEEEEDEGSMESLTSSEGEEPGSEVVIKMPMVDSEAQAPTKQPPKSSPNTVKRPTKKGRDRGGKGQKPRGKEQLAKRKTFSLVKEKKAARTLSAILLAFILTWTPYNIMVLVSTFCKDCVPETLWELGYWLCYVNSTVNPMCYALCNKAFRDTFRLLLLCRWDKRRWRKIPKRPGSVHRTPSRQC
Pyruvate kinase PKM (Homo sapiens), sequence (P14618 whole entry, looked up): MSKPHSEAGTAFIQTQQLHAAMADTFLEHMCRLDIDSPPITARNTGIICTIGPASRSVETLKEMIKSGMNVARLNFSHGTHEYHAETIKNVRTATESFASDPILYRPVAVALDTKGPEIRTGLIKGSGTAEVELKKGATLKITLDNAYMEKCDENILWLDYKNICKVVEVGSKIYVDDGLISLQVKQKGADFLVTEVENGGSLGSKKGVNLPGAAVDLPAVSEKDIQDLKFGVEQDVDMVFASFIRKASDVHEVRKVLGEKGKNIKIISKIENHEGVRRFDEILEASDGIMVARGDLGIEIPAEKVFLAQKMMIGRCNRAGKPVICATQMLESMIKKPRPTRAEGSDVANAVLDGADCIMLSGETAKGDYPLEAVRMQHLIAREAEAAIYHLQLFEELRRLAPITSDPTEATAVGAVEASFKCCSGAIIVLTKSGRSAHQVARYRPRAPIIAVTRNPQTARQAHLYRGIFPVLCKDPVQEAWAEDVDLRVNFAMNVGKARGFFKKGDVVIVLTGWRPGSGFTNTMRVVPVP
Cytochrome P450 1A2 (Homo sapiens), sequence (P05177 whole entry, looked up): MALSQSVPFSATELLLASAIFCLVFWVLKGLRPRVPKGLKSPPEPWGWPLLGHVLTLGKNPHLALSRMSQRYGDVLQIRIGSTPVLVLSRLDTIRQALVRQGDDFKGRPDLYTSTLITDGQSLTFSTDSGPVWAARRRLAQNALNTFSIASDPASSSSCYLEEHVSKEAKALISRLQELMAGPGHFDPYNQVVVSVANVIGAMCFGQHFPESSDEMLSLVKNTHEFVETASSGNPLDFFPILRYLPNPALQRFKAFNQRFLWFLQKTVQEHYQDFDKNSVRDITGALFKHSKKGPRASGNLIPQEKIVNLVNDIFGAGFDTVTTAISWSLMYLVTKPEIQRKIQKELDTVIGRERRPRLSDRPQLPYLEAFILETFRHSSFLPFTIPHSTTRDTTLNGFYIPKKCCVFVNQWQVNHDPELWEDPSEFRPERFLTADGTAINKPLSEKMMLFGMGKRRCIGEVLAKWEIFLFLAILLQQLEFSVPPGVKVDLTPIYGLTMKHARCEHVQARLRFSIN
Alpha-galactosidase A (Homo sapiens), sequence (P06280 whole entry, looked up): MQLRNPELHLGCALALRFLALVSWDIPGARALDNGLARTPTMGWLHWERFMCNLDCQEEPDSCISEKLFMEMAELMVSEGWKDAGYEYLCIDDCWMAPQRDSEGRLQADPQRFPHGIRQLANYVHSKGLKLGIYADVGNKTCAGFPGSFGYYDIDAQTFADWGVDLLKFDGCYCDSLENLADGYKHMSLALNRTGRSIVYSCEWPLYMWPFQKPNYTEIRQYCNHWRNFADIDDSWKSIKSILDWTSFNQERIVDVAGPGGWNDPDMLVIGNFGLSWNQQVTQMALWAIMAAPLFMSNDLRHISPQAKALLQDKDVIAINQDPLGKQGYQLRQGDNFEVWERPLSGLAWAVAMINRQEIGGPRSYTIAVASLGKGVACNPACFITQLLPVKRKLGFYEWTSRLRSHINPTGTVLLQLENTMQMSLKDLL
Guanine nucleotide-binding protein G(i) subunit alpha-1 (Homo sapiens), sequence (P63096 whole entry, looked up): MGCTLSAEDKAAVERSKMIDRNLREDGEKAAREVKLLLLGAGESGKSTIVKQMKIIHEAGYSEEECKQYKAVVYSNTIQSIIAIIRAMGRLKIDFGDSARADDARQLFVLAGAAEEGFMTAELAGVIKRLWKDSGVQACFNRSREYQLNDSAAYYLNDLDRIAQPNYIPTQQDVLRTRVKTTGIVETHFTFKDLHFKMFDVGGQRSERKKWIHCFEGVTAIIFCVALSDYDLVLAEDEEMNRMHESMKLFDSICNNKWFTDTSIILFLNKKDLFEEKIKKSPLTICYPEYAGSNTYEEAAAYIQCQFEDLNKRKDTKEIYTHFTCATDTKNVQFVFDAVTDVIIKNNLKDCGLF
Glucocorticoid receptor (Homo sapiens), sequence (P04150 whole entry, looked up, the tested form may be a part): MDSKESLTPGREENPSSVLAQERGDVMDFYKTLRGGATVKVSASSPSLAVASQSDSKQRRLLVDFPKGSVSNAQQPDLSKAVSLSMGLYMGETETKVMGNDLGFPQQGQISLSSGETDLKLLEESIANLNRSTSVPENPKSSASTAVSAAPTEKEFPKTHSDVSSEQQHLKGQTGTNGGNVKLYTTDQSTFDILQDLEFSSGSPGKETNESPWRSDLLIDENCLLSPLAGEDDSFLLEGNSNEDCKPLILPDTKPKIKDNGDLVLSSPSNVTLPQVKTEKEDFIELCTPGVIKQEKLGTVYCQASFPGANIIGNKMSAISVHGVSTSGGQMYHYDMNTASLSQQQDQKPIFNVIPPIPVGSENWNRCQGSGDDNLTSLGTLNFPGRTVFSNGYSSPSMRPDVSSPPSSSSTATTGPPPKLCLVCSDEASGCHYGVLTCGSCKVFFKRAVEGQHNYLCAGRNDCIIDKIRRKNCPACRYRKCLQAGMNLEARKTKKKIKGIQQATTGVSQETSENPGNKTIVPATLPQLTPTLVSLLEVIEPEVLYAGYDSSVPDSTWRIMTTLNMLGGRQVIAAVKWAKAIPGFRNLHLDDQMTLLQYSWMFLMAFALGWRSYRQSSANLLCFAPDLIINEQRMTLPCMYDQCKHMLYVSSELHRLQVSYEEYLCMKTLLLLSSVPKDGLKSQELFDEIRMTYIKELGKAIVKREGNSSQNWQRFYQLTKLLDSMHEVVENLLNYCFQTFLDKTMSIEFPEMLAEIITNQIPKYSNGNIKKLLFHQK
3',5'-cyclic-AMP phosphodiesterase 4B (Homo sapiens), sequence (Q07343 whole entry, looked up): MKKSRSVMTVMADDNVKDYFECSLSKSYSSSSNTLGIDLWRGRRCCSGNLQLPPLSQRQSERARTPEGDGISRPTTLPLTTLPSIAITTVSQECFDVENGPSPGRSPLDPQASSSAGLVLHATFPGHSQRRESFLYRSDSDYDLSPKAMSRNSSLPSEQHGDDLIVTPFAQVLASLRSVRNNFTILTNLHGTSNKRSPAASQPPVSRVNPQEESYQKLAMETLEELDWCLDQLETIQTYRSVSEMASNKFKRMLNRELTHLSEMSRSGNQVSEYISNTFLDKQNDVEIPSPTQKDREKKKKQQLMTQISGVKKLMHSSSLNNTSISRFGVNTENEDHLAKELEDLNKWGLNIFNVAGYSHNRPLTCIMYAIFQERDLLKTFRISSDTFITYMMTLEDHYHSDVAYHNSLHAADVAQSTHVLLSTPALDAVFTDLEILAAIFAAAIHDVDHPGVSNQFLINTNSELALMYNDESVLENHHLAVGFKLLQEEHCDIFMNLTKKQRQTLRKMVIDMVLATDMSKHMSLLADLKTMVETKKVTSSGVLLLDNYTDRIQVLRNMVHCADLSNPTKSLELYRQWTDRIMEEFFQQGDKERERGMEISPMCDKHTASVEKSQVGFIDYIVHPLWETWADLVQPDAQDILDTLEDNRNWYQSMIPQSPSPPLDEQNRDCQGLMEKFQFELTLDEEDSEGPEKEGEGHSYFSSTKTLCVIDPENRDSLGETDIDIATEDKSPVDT
Pyruvate kinase (Leishmania mexicana), sequence (Q27686 2-499 E452W): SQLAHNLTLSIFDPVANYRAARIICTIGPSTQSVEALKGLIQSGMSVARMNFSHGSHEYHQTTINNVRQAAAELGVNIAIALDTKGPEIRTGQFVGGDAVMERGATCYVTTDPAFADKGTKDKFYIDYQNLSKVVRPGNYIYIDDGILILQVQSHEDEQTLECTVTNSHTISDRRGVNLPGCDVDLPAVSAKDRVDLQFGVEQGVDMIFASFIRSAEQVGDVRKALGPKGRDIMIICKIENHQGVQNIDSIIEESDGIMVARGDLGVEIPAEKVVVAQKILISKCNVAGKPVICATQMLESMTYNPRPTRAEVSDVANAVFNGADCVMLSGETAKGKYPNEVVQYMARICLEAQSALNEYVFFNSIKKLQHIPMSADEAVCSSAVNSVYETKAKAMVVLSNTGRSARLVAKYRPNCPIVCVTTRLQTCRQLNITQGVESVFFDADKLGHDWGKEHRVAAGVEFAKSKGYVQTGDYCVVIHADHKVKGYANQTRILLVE
Cytochrome P450 2C19 (Homo sapiens), sequence (P33261 whole entry, looked up): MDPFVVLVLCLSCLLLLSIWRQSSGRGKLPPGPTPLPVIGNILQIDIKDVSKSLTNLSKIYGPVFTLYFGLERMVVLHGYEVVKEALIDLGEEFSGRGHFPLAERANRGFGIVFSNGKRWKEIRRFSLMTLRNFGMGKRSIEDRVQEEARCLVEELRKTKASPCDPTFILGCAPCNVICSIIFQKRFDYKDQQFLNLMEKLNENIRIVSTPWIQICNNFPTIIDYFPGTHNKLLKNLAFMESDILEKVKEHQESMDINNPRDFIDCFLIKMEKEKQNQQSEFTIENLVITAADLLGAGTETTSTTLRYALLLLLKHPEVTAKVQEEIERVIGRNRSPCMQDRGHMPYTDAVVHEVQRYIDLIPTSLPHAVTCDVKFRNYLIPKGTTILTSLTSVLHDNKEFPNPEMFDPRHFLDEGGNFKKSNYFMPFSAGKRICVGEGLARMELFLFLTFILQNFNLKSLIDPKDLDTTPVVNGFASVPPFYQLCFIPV

`CNc1ncnc2c1ncn2[C@@H]1O[C@@H](CO)[C@H](O)[C@@H]1O`: the activity change, negative = inhibition in assay [1] is -19.9% [at 38 µM]; in assay [3], 0.83% [at 38 µM]. The Potency entry in [2], in [7], in assay [8] and in assay [13] was “inactive” throughout. In addition, the activity, negative = inhibition in assay [4] is -6.86% [at 38 µM]. For the same compound, the Potency in assay [5] and in [6] was above 46 µM in each case. Further, the compound was called inactive in [9], in assay [10], in assay [11] and in [12].

Take `CSc1nc(N)c2ncn([C@@H]3O[C@@H](COP(=O)(O)OP(=O)(O)O)[C@@H](O)[C@H]3O)c2n1`: the activity change, negative = inhibition was 22.9% [at 38 µM] in [1] and 6.32% [at 38 µM] in assay [3]. The Potency entry in [2], in assay [8], in [14], in assay [16] and in assay [13] was “inactive” in each case. The activity, negative = inhibition in [4] was 5.34% [at 38 µM]. Also, the Potency in [5] and in assay [6] was above 46 µM in each case. Besides, the call in assay [9], in [15], in assay [10], in assay [11] and in assay [12] was inactive.

In the case of `C[C@]1(c2ccccc2)O[C@@H]2C[C@@H]3[C@@H]4CCC5=CC(=O)C=C[C@@]5(C)[C@]4(F)[C@H](O)C[C@]3(C)[C@@]2(C(=O)CO)O1`, the activity change, negative = inhibition in assay [1] was 7.91%; in [2], -16.4% [at 2.29 µM]; in [3] it was -6.34%. Also, in [4], the activity, negative = inhibition was -4.73%. The figures for the Potency in [5] and in assay [6] were < 2.95e-05 µM (active) and 0.00231 µM (active), respectively. Moreover, the Potency entry in assay [7], in assay [8] and in assay [17] was “inactive” throughout.

`CNc1ncnc2c1ncn2[C@H]1C[C@@H](OP(=O)(O)O)[C@H](COP(=O)(O)O)O1`: the activity change, negative = inhibition in assay [1] is -5.54% [at 38 µM]; in [3], 5.84% [at 38 µM]. Further, the Potency entry in [2], in [8] and in [16] was “inactive” each time. In addition, the activity, negative = inhibition in assay [4] is -2.5% [at 38 µM]. Also, the Potency in assay [5] and in [6] was above 46 µM throughout. For the same compound, the outcome in [9], in assay [15], in [10], in [11] and in assay [12] was inactive.

Take `OC[C@@H]1O[C@@H](n2cnc3c(N[C@@H]4C[C@@H]5CC[C@H]4C5)ncnc32)[C@@H](O)[C@H]1O`: the activity change, negative = inhibition was -1.94% [at 38 µM] in [1] and 8.03% [at 38 µM] in assay [3]. For the same compound, the Potency entry in assay [2], in [8], in assay [14], in assay [16] and in [13] was “inactive” in each case. Also, the activity, negative = inhibition in [4] was 24.8% [at 38 µM]. Besides, the Potency in assay [5] and in assay [6] was above 46 µM throughout. For the same compound, the outcome in assay [9], in assay [15], in [10], in assay [11] and in assay [12] was inactive.

In the case of `CCNc1ncc2nc(CCc3ccccc3)c(=O)n(C)c2n1`, the activity change, negative = inhibition in [1] is -11.6%; in assay [3], -7.02%. The Potency in assay [2] was 2.51 µM (active); in assay [5], above 9.22 µM; in [6] it was above 46 µM; in assay [18], 1.58 µM (active); in [19], 2.51 µM (active). For the same compound, in assay [4], the activity, negative = inhibition is -0.83%. Further, the Potency entry in assay [7] is “inactive”.
